# Laboratory results taken from PubChem BioAssay (Tox21).
# Values joined by “and” are separate entries in the source; they are usually repeats but may differ in a detail not shown here. Equal values may be shown once. Records with an inconclusive call do not appear. A call without a number means that no potency is given here. A structure can be active in one record and inactive in another. Active and inactive are the calls of the source. Unless noted, calls come from the whole dose curve.
# Key:
# [1] = qHTS assay to identify small molecule agonists of the peroxisome proliferator-activated receptor delta (PPARd) signaling pathway - cell viability counter screen (AID 743211; active = well fitted curve in the direction sought with a large enough effect in the repeat runs; an effect the other way counts as inactive or inconclusive; note: nearly all actives have a fitted effect of over 55% in size)
# Summary of the method: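 Viability was measured as CellTiter-Glo luminescence (30 min, room temperature) in the same wells as the beta-lactamase readout. GeneBLAzer PPARd UAS-bla HEK293H cells received compound after 5 h plating and were incubated 17 h at 37 C.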
# [2] = qHTS assay to identify small molecule agonists of the farnesoid-X-receptor (FXR) signaling pathway - cell viability counter screen (AID 743218; active = well fitted curve in the direction sought with a large enough effect in the repeat runs; an effect the other way counts as inactive or inconclusive; note: nearly all actives have a fitted effect of over 45% in size)
# Summary of the method: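 HEK 293T FXR-bla cells; 5 h pre-incubation, 16 h compound exposure at 37 C; LiveBLAzer substrate 2 h RT, then CellTiter-Glo 30 min RT, luminescence.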
# [3] = qHTS assay to identify small molecule antagonists of the farnesoid-X-receptor (FXR) signaling pathway - cell viability counter screen (AID 743221; active = well fitted cell-killing curve with a large enough effect in the repeat runs, not every such curve was filed as active; note: nearly all actives have a fitted effect of over 50% in size)
# Summary of the method: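 Cytotoxicity counter screen run in the FXR-bla reporter wells: HEK 293T cells exposed to compound with 50 uM (final) chenodeoxycholic acid for 16 h, 37 C, then viability measured by CellTiter-Glo luminescence after 30 min, room temperature.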
# [4] = qHTS assay to identify small molecule agonists of the vitamin D receptor (VDR) signaling pathway - cell viability counter screen (AID 743224; active = well fitted curve in the direction sought with a large enough effect in the repeat runs; an effect the other way counts as inactive or inconclusive; note: series mostly up to about 63 µM; nearly all actives have a fitted effect of over 50% in size)
# Summary of the method: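 Luminescence from CellTiter-Glo, read after 30 min at room temperature, reports viability of VDR-bla cells treated with compounds for 16 h at 37C in the wells used for the beta-lactamase FRET read.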
# [5] = qHTS assay to identify small molecule antagonists of the vitamin D receptor (VDR) signaling pathway - cell viability counter screen (AID 743225; active = well fitted curve in the direction sought with a large enough effect in the repeat runs; an effect the other way counts as inactive or inconclusive; note: nearly all actives have a fitted effect of over 50% in size)
# Summary of the method: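 Cytotoxicity counter screen read by CellTiter-Glo luminescence (30 min, room temperature) in the same wells as the VDR-bla antagonist readout. HEK 293T VDR-UAS-bla cells had 16 h at 37C with compound and 3 nM (final) 1-alpha,25-dihydroxyvitamin D3, then 2 h with FRET substrate.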
# [6] = qHTS assay to identify small molecule agonists of the NFkB signaling pathway - cell viability counter screen (AID 1159515); note: series mostly up to about 61 µM; nearly all actives have a fitted effect of over 55% in size
# Summary of the method: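 Luminescence from CellTiter-Glo (30 min, room temperature) gives viability, measured in the same wells as the beta-lactamase reporter read. Cells were NFkB-bla ME-180, 2,000 per well, treated 5 hr with compounds.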
# [7] = qHTS assay to identify small molecule agonists of the endoplasmic reticulum stress response signaling pathway (AID 1159516; active = well fitted activation curve with a large enough effect in the signal ratio in the repeat runs, not every such curve was filed as active; the % refers to the signal ratio)
# Summary of the method: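 Read-out is beta-lactamase cleavage of a FRET substrate (405 nm excitation; 460 and 530 nm emissions) in ESRE-bla HeLa cells after a 5 hr compound exposure at 37 C. Substrate incubation ran 2 hr at room temperature.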
# [8] = qHTS assay to identify small molecule agonists of the endoplasmic reticulum stress response signaling pathway - cell viability counter screen (AID 1159517);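 note: HeLa cells carrying an ER stress response element beta-lactamase reporter; series mostly up to about 61 µM; nearly all actives have a fitted effect of over 50% in size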
# Summary of the method: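 ESRE-bla HeLa cells, 1,500 per well, seeded overnight then treated with compounds for 5 hr at 37 C. After the beta-lactamase read, viability in the same wells is measured by CellTiter-Glo luminescence after 30 min at room temperature.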
# [9] = biological target: Nuclear receptor ROR-gamma (Homo sapiens) (UniProt P51449); test: qHTS assay to identify small molecule antagonists of the retinoid-related orphan receptor gamma (ROR-gamma) signaling pathway (AID 1159521; active = well fitted curve in the direction sought with a large enough effect in the repeat runs; an effect the other way counts as inactive or inconclusive; note: nearly all actives have a fitted effect of over 50% in size; note: potency is the fitted concentration of half-maximal effect; for activity change, negative = inhibition: top concentration of the series differs between compounds)
# Summary of the method: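 Antagonist read-out: drop in luminescence (ONE-Glo) from an RORE-LUC reporter in CHO cells with doxycycline-inducible ROR-gamma; 2 hr compound pretreatment, 1 uM doxycycline, 16 hr incubation at 37 C.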
# [10] = qHTS assay to identify small molecule agonists of the AP-1 signaling pathway - cell viability counter screen (AID 1159525); note: nearly all actives have a fitted effect of over 55% in size
# Summary of the method: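 AP-1-bla ME-180 cells in Opti-MEM with 0.5% dialyzed FBS, compound exposure 5 h at 37 C in 15-point titration. Viability read in the same wells as ATP content by CellTiter-Glo luminescence, normalised to tetra-n-octylammonium bromide and DMSO controls.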
# [11] = qHTS assay to identify small molecule agonists of the AP-1 signaling pathway (AID 1159526)
# [12] = biological target: Retinoic acid receptor RXR-alpha (Homo sapiens) (UniProt P19793); test: qHTS assay to identify small molecule agonists of the RXR signaling pathway (AID 1159527); note: nearly all actives have a fitted effect of over 35% in size
# Chain of Retinoic acid receptor RXR-alpha (Homo sapiens) (P19793 whole entry, looked up): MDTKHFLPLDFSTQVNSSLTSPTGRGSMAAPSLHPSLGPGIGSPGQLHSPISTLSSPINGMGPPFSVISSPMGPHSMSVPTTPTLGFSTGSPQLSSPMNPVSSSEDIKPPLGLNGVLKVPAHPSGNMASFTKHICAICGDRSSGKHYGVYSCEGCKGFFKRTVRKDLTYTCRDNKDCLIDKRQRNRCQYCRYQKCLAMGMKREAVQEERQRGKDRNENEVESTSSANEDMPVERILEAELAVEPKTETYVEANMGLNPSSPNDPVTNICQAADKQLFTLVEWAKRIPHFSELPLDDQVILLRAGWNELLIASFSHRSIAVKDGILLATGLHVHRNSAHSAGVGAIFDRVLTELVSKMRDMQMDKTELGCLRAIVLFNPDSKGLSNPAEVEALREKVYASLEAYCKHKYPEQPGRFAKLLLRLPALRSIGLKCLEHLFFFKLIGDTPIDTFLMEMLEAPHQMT
# Summary of the method: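 Agonist-mode beta-lactamase reporter assay: HEK 293T RXR-alpha-UAS-bla cells treated 16 hr at 37 C with compounds, 9-cis retinoic acid as positive control. LiveBLAzer FRET substrate, 405 nm excitation, 460/530 nm emission.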
# [13] = qHTS assay to identify small molecule antagonists of the peroxisome proliferator-activated receptor delta (PPARd) signaling pathway - cell viability counter screen (AID 743213; active = well fitted curve in the direction sought with a large enough effect in the repeat runs; an effect the other way counts as inactive or inconclusive; note: nearly all actives have a fitted effect of over 50% in size)
# Summary of the method: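 PPARd-bla HEK293H cells (3000/well) got compound plus 300 nM L165041 agonist for 17 h at 37 C. Viability in the same wells came from CellTiter-Glo luminescence after 30 min at room temperature.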
# [14] = biological target: Peroxisome proliferator-activated receptor delta (Homo sapiens) (UniProt Q03181); test: qHTS assay to identify small molecule agonists of the peroxisome proliferator-activated receptor delta (PPARd) signaling pathway (AID 743212)
# Chain of Peroxisome proliferator-activated receptor delta (Homo sapiens) (Q03181 whole entry, looked up): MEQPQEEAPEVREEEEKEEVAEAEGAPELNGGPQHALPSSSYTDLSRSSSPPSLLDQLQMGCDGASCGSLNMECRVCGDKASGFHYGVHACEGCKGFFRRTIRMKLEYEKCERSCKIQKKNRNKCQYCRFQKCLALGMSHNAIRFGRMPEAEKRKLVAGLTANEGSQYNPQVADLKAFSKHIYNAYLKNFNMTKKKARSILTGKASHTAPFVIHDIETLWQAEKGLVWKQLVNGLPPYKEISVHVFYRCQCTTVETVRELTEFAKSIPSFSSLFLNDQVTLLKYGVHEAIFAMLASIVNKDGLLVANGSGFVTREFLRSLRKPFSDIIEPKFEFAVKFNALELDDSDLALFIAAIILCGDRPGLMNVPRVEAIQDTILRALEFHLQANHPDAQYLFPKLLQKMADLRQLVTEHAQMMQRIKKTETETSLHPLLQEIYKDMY
# Summary of the method: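 GeneBLAzer UAS-bla HEK293H cells carrying a PPARδ construct were exposed to compounds at 37 °C. Beta-lactamase activity was read by FRET fluorescence after 2 h at room temperature with LiveBLAzer B/G substrate.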
# [15] = biological target: Peroxisome proliferator-activated receptor delta (Homo sapiens) (UniProt Q03181); test: qHTS assay to identify small molecule antagonists of the peroxisome proliferator-activated receptor delta (PPARd) signaling pathway (AID 743215; active = well fitted inhibition curve with a large enough effect in the signal ratio in the repeat runs, not every such curve was filed as active; the % refers to the signal ratio;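 note: cells stimulated with agonist L165041 at 300 nM final during compound exposure; series mostly up to about 62 µM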)
# Summary of the method: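 Read-out is beta-lactamase FRET fluorescence, measured 2 h after substrate addition at room temperature. Beforehand, UAS-bla HEK293H cells carrying the PPARd reporter were exposed to compounds with L165041 at 300 nM final for 17 h at 37 C.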
# [16] = biological target: Vitamin D3 receptor (Homo sapiens) (UniProt P11473); test: qHTS assay to identify small molecule agonists of the vitamin D receptor (VDR) signaling pathway (AID 743222)
# Chain of Vitamin D3 receptor (Homo sapiens) (P11473 whole entry, looked up): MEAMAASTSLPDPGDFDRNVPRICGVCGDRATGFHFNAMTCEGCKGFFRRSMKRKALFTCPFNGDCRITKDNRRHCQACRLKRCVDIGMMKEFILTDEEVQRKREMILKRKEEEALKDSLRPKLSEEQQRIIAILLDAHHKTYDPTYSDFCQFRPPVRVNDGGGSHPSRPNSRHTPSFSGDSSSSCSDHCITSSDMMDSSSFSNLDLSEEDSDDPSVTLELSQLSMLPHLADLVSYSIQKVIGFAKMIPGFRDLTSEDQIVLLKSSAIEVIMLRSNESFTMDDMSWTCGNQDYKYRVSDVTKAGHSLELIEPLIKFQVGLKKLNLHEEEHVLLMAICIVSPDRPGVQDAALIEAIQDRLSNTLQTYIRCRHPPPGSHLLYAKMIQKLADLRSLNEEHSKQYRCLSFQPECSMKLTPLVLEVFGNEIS
# Summary of the method: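 VDR-bla cells, 2,000/well; 4 h preincubation 37C; cpd (DMSO) 16 h; LiveBLAzer B/G substrate 2 h RT; fluorescence intensity read.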
# [17] = biological target: Vitamin D3 receptor (Homo sapiens) (UniProt P11473); test: qHTS assay to identify small molecule antagonists of the vitamin D receptor (VDR) signaling pathway (AID 743223; active = well fitted inhibition curve with a large enough effect in the signal ratio in the repeat runs, not every such curve was filed as active; the % refers to the signal ratio)
# Summary of the method: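 Antagonist mode: compound added to VDR-bla cells alongside agonist 1alpha,25-dihydroxyvitamin D3 (3 nM final), incubation 16 h at 37C. Read-out is LiveBLAzer FRET fluorescence, 2 h at room temperature.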
# [18] = biological target: Bile acid receptor (Homo sapiens) (UniProt Q96RI1); test: qHTS assay to identify small molecule antagonists of the farnesoid-X-receptor (FXR) signaling pathway (AID 743217; active = well fitted inhibition curve with a large enough effect in the signal ratio in the repeat runs, not every such curve was filed as active; the % refers to the signal ratio)
# Chain of Bile acid receptor (Homo sapiens) (Q96RI1 whole entry, looked up): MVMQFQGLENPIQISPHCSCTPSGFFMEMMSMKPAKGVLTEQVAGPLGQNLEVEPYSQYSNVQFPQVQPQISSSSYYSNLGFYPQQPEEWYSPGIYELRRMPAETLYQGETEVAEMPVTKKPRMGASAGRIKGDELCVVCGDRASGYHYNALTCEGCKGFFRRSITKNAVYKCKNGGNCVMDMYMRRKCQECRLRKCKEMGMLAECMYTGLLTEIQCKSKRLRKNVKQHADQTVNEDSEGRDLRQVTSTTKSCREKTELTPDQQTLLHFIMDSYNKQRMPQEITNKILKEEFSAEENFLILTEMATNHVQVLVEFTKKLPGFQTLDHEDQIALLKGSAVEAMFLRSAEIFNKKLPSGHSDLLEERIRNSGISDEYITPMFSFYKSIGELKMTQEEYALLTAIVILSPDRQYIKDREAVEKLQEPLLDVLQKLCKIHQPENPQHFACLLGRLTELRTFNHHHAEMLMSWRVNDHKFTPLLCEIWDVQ
# Summary of the method: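 HEK 293T FXR-UAS-bla, 5000 cells/well; compound + CDCA 50 uM final; 16 h, 37 °C; B/G FRET substrate 2 h RT; fluorescence.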
# [19] = biological target: Bile acid receptor (Homo sapiens) (UniProt Q96RI1); test: qHTS assay to identify small molecule agonists of the farnesoid-X-receptor (FXR) signaling pathway (AID 743220; active = well fitted activation curve with a large enough effect in the signal ratio in the repeat runs, not every such curve was filed as active; the % refers to the signal ratio)
# Summary of the method: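 Beta-lactamase reporter under UAS control in GeneBLAzer FXR HEK 293T cells (5000/well) measured with LiveBLAzer FRET substrate after 2 h at room temperature. Compound exposure lasted 16 h at 37C.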
compound,measurement,setting,value
CC[N+](CC)(CC(=O)Nc1c(C)cccc1C)Cc1ccccc1,Potency,[1],inactive
same,Potency,[2],inactive
same,Potency,[3],inactive
same,Potency,[4],inactive
same,Potency,[5],inactive
same,Potency,[6],inactive
same,Potency,[7],inactive
same,Potency,[8],inactive
same,Potency,[9],inactive
same,Potency,[10],inactive
same,outcome,[11],inactive
same,Potency,[12],inactive
O=c1n(CCCN2CCN(c3cccc(Cl)c3)CC2)nc2ccccn12,Potency,[1],inactive
same,Potency,[13],inactive
same,Potency,[2],inactive
same,Potency,[3],inactive
same,Potency,[4],inactive
same,Potency,[5],inactive
same,Potency,[6],inactive
same,Potency,[7],inactive
same,Potency,[8],inactive
same,Potency,[9],inactive
same,Potency,[10],inactive
same,outcome,[11],inactive
same,Potency,[12],inactive
Cc1cc(C)cc(O)c1,Potency,[1],inactive
same,Potency,[14],inactive
same,Potency,[15],inactive
same,Potency,[2],inactive
same,Potency,[3],inactive
same,outcome,[16],inactive
same,Potency,[17],inactive
same,Potency,[4],inactive
same,Potency,[5],inactive
same,Potency,[6],inactive
same,Potency,[7],inactive
same,Potency,[8],inactive
same,Potency,[9],inactive
same,Potency,[10],inactive
same,outcome,[11],inactive
same,Potency,[12],inactive
O=c1c(O)c(-c2ccc(O)c(O)c2)oc2cc(O)cc(O)c12,Potency,[1],inactive
same,Potency,[13],inactive
same,Potency,[2],inactive
same,Potency,[3],inactive
same,outcome,[16],inactive
same,Potency,[17],inactive
same,Potency,[4],inactive
same,Potency,[5],inactive
same,Potency,[6],inactive
same,Potency,[7],inactive
same,Potency,[8],inactive
same,Potency,[9],inactive and 43.6 µM (active) and 54.5 µM (active)
same,Potency,[10],inactive
same,outcome,[11],inactive
same,Potency,[12],inactive
CCCCCNCCCCC,Potency,[1],inactive
same,Potency,[14],inactive
same,Potency,[13],inactive
same,Potency,[15],inactive
same,Potency,[2],inactive
same,Potency,[3],inactive
same,outcome,[16],inactive
same,Potency,[17],inactive
same,Potency,[4],inactive
same,Potency,[5],inactive
same,Potency,[6],inactive
same,Potency,[7],inactive
same,Potency,[8],inactive
same,Potency,[9],inactive
same,Potency,[10],inactive
same,outcome,[11],inactive
same,Potency,[12],inactive
CCCCCCCCCCCC(=O)N(C)CC(=O)O,"activity change, negative = cytotoxicity",[1],-1.87% [at 5.95 µM] (inactive)
same,activation,[14],0.0552% [at 5.95 µM] (inactive)
same,"ratio activity, negative = inhibition",[15],-7.38% [at 6.26 µM] (inactive)
same,Potency,[2],inactive
same,Potency,[3],inactive
same,outcome,[16],inactive
same,"activity change, negative = inhibition",[17],10.5% [at 6.95 µM] (inactive)
same,Potency,[4],inactive
same,Potency,[5],inactive
same,Potency,[6],inactive
same,Potency,[7],inactive
same,Potency,[8],inactive
same,Potency,[9],inactive
same,Potency,[10],inactive
same,activation,[11],-13.8% [at 6.97 µM] (inactive)
same,activation,[12],1.89% [at 6.98 µM] (inactive)
C=C(C)CC(C)(C)C,Potency,[1],inactive
same,Potency,[18],inactive
same,Potency,[2],inactive
same,Potency,[19],inactive
same,Potency,[3],inactive
same,outcome,[16],inactive
same,Potency,[17],inactive
same,Potency,[4],inactive
same,Potency,[5],inactive
same,Potency,[6],inactive
same,Potency,[7],inactive
same,Potency,[8],inactive
same,Potency,[9],inactive
same,Potency,[10],inactive
same,outcome,[11],inactive
same,Potency,[12],inactive
OCC(O)CS (stereo not drawn),Potency,[1],inactive
same,Potency,[14],inactive
same,Potency,[13],inactive
same,Potency,[15],inactive
same,Potency,[2],inactive
same,Potency,[3],inactive
same,outcome,[16],inactive
same,Potency,[17],inactive
same,Potency,[4],inactive
same,Potency,[5],inactive
same,Potency,[6],inactive
same,Potency,[7],inactive
same,Potency,[8],inactive
same,Potency,[9],inactive
same,Potency,[10],inactive
same,outcome,[11],inactive
same,Potency,[12],inactive
NC1CCCCC1N (stereo not drawn),Potency,[1],inactive
same,Potency,[18],inactive
same,Potency,[2],inactive
same,Potency,[19],inactive
same,Potency,[3],inactive
same,outcome,[16],inactive
same,Potency,[17],inactive
same,Potency,[4],inactive
same,Potency,[5],inactive
same,Potency,[6],inactive
same,Potency,[7],inactive
same,Potency,[8],inactive
same,Potency,[9],inactive
same,Potency,[10],inactive
same,outcome,[11],inactive
same,Potency,[12],inactive
